Compounds with a hit are over-represented: about 1.4% of the library has one in this group of screens.
14-3-3 Bad inh = inhibitors of 14-3-3 zeta/Bad binding, primary screen, biochemical, TR-FRET, bovine 14-3-3 zeta | TR-FRET 14-3-3zeta/Dy647-pBad peptide displacement, 1 h | inhibition, % at 21.7 µM | 14-3-3 protein zeta/delta (Bos taurus), P63103 | hit rate 0.71% among 220,000 | AID 781, 2007;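 active = inhibition above about 70%, limit read from the data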;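 also: 0% = full 14-3-3 plus peptide FRET controls and 100% = background without 14-3-3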
bovine MsrA act = bovine MsrA enzyme activators, primary screen, biochemical, absorbance, HTS; Methionine sulfoxide reductase A (Bos taurus); purified bovine MsrA, absorbance read-out; activation, % at 10.6 µM; hit rate 0.3% among 360,000; in the data active = activation above about 7.5%;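 also: 0% = vehicle and 100% = reference activator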
MsrA inhibitor = bovine MsrA enzyme inhibitors, primary screen, biochemical, absorbance, HTS; hit rate 0.75% among 360,000; inhibition, % at 15.5 µM; purified bovine MsrA, absorbance read-out;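 also: 0% = vehicle wells with enzyme and 100% = reference inhibitor wells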
p-CIP stab down = p/CIP-EGFP fusion destabilizers, primary screen, fluorescence, F442A cells; Q05BA5; 16 h; decrease of EGFP signal, % at 10 µM; hit rate 0.01% among 290,000; AID 1984, 2009;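 active = EGFP signal decrease of at least 30% at 10 µM or well 3 SD below plate mean, unless failing retest; inactive = the rest, including hits failing retest or dose response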
MsrA activ conf = bovine MsrA activators, retest, confirmation, biochemical, absorbance, HTS | shares compounds with bovine MsrA act | activation, % at 10.6 µM | purified bovine MsrA, absorbance read-out | hit rate 12% among 1,000; in the data active = activation above about 4%;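 also: enzyme coupled to thioredoxin and thioredoxin reductase with NADPH; 0% = vehicle wells and 100% = reference activator wells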
MsrA inh confirm = bovine MsrA inhibitors, retest, confirmation, biochemical, absorbance, HTS | shares compounds with MsrA inhibitor | purified bovine MsrA, absorbance read-out | inhibition, % at 15.5 µM | hit rate 41% among 2,300;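 also: coupled to thioredoxin reductase with NADPH and selenocystamine and DMSO as substrate; 0% = vehicle only and 100% = full effect of reference inhibitor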
Numbers without * were called inactive; . = no result given. Rule as the data show it, unless noted: active = inhibition above about 4.5%; inactive = the rest.

SMILES | 14-3-3 Bad inh | bovine MsrA act | MsrA inhibitor | p-CIP stab down | MsrA activ conf | others
O=C(CC1CCCC1)N[C@H](C(=O)N1CCC[C@H]1C(=O)NCCc1ccccc1Cl)c1ccccc1 | . | . | 1 | . | .
O=C(O)CSc1cc(NS(=O)(=O)c2ccc(Cl)cc2)c2ccccc2c1O | . | 7.8* | 9.5* | -7 | 0 | MsrA inh confirm=0
Nc1oc2ccccc2c1C(=O)Cc1ccccc1O[C@@H]1O[C@H](CO)[C@@H](O)[C@H](O)[C@H]1O | . | 13* | 0 | . | 2
COc1ccc(Nc2ccc(C(F)(F)F)cc2[N+](=O)[O-])cn1 | . | 13* | 24* | -9 | 1 | MsrA inh confirm=18*
CN1C(=O)C(O)(CC(=O)/C=C/c2ccco2)c2ccccc21 (stereo not drawn) | -27 | -9 | 2 | 5 | .
OC(c1ccccc1)(c1ccccc1)C1CCN(CCCOc2ccc(-c3cccnc3)cc2)CC1 | . | . | 0 | . | .
O=S(=O)(Nc1ccc2cn[nH]c2c1)c1ccc(Cl)cc1 | . | -1 | . | 0 | .
CCOC(=O)C1=CN(Cc2cccc(-c3ccc(Cl)nc3)c2)S(=O)(=O)N(C)C1C (stereo not drawn) | . | -2 | 2 | . | .
Cc1cccc(OC(=O)n2c(=S)oc3cc(Cl)ccc32)c1 | 15 | 9.8* | 0 | -10 | 1
COc1cc(SC)ccc1C(=O)OCC(=O)NC(=O)NC(C)C | -5 | 7.9* | 0 | -4 | -3
COc1ccc(NC(=O)CN(C)C(=O)/C=C/c2cn(-c3ccccc3)nc2-c2ccc(F)cc2)cc1 | . | 1 | 3 | . | .
CN(C(=O)c1ccc(NC(=O)Cc2cccc(NC(=O)C3CCCN(C(=O)C4CC4)C3)c2)cc1)C1CCCC1 (stereo not drawn) | . | 8.3* | -1 | . | -1
Cc1cc(NC(=O)C(C)C)ncc1NC(=O)Cc1ccccc1 | -12 | 9.6* | 0 | -4 | -3
O=C(NCc1ccco1)/C(=C\c1cccnc1)NC(=O)c1ccccc1F | 2 | -10 | . | -11 | .
COc1ccc(/C=N/NC(=O)Cn2nnc3ccccc32)cc1OC | 7 | -1 | 0 | -23 | .
COc1ccc(-c2cc(=O)oc(-c3cccc(C)c3)n2)cc1 | -6 | 12* | 0 | -6 | -3
COC(=O)c1ccc(CN2C(=O)[C@]3(OCCC=C[C@H]3C)c3ccccc32)cc1 | . | . | 0 | . | .
CC(c1nnnn1C1CCCCC1)N(Cc1ccccc1)Cc1cccnc1 (stereo not drawn) | 9 | 11* | 1 | 2 | 1
O=C1Nc2c(Cl)cc(Cl)cc2C1=O | . | 11* | 0 | . | 7.0*
Cc1oc2c(c1C(=O)c1ccccc1)C(=O)C(=O)c1ccccc1-2 | -10 | 9.3* | 1 | -11 | 13*
O=C1C(Cl)=C(Nc2ccc(O)cc2)C(=O)c2ccccc21 | -20 | 9.2* | 17* | -17 | 7.0* | MsrA inh confirm=12*
COc1cccc(C(=O)N[C@@H](CC(C)C)C(=O)N2CCC[C@H]2C(=O)NCc2ccccc2)c1 | . | . | 0 | . | .
COc1ccc2nc(-c3ccc(N)cc3)[nH]c2c1 | 5 | -4 | 4 | -4 | .
Cc1cc(-c2n[nH]c(=S)n2/N=C/C=C/c2ccco2)n[nH]1 | 3 | 2 | 1 | 7 | .
CN1CCc2c(sc3nc(NCCO)n(-c4cccc(Cl)c4)c(=O)c23)C1 | . | -1 | 2 | 3 | .
SMILES | 14-3-3 Bad inh | bovine MsrA act | MsrA inhibitor | p-CIP stab down | MsrA activ conf | others
Cn1c(=O)c2nc(SCCO)n(C)c2n(C)c1=O | . | 8.4* | 1 | . | -3
CC(=O)N(C)c1ccc(N=Nc2c(C)[nH]n(-c3ccccc3)c2=O)cc1 | . | 8.0* | -1 | -2 | -1
CC(=O)c1ccc(NC(=O)c2ccc([N+](=O)[O-])o2)cc1 | . | 9.1* | 11* | -6 | 2 | MsrA inh confirm=5.7*
Cc1cc(C(=O)O)ccc1-c1ccc(/C=N/n2cnnc2)o1 | . | 8.4* | 9.2* | -12 | -6 | MsrA inh confirm=6.5*
c1ccc(CN=C(NCc2ccccc2)NCc2ccccc2)cc1 | . | -6 | 0 | . | .
CN1C[C@@H]2[C@@H]3C(=O)N(Cc4ccccc4)C(=O)[C@@H]3[C@](Cc3ccccc3)(C1=O)N2C(=O)c1ccc(C(C)(C)C)cc1 | . | 8.8* | -1 | . | -1
N#Cc1c(N2CCSCC2)nsc1-c1ccccc1Cl | . | -5 | 2 | 8 | .
COc1ccc(/C=N/NC2=NS(=O)(=O)c3ccccc32)cc1OC(C)=O | . | 15* | 5.4* | 2 | -4 | MsrA inh confirm=4

From PubChem BioAssay
